Screens as filed in PubChem.
A selection: hits, their analogues and other compounds. The true share with any hit is near 1.6%.
KCNQ2 enhance: potentiators of rat KCNQ2 potassium channel. CHO-K1 KCNQ2, FluxOR thallium flux fluorescence; hits give high values. AID 2239. 0.54% of 310,000 active. B-score at 10 µM;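 active = fluorescence ratio B-score at least 3 SD of library B-scores, with initial fluorescence B-score within 3 of them, cut at about 5.3 in these data; same plate scores as AID 2156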;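 note: B-score of peak minus minimum over baseline fluorescence ratio after K+ and Tl+ stimulus; positive B-score means potentiation of KCNQ2 with more thallium influx and brighter signal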
KCNQ2 inh: blocks the rat KCNQ2 potassium channel. B-score at 10 µM. 1.1% of 310,000 active. O88943. CHO-K1 KCNQ2, FluxOR thallium flux, 20 min; hits give low values;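 active = fluorescence ratio B-score at most minus 3 library SDs, with starting brightness B-score within 2 library SDs, cut at about -5.5 in these data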
Kir21 conf inh: confirmation of mouse Kir2.1 potassium channel inhibitors | Kir2.1-expressing cells, FluxOR thallium flux fluorescence; hits give low values | Tl flux remaining, % of negative control (hits give low values), % at 10 µM | 41% of 2,300 active | shares compounds with KCNQ2 enhance;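 active = Primary-screen hit whose thallium flux fell at least 3 control SD below untreated wells in both duplicates, with normal baseline fluorescence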;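 note: 0% = blank wells without stimulus and 100% = stimulated no-compound controls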
Target sequence (P35561 whole entry, looked up): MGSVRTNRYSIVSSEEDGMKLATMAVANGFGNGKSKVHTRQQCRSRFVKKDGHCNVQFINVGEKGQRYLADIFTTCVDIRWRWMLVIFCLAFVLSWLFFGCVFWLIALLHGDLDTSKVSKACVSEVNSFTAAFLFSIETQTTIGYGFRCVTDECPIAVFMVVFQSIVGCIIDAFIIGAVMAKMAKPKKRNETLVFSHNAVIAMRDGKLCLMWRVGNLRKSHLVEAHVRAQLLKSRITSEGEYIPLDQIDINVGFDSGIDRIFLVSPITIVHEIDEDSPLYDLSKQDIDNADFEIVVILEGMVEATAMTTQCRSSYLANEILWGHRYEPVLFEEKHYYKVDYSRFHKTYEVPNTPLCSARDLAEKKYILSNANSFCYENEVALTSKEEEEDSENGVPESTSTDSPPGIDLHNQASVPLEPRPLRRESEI
HEK293 Tl flux: alters thallium flux in parental HEK293 cells, Kir2.1 counter-screen; shares compounds with KCNQ2 enhance; FluxOR thallium flux fluorescence; 0% = unstimulated blank wells; FluxOR signal as % of negative control (100 = no effect), % at 10 µM; 19% of 2,300 active; AID 2105;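 active = dye signal at least 3 control SD above or below untreated wells in both duplicates, raw fluorescence within 3, either direction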;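 note: percent is based on the flux ratio of peak minus minimum fluorescence over baseline F0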
CHO-K1 ctr: parental CHO-K1 activity in KCNQ2 potentiator counter-screen | 43% of 1,200 active | AID 2282 | parental CHO-K1 cells, FluxOR thallium flux fluorescence; zero = vehicle mean+3SD, 100% = vehicle-minus-blank window | shares compounds with KCNQ2 enhance | activity increase over 3SD of controls, % at 10 µM;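 active = signal rise of at least 3 SD above the untreated control mean, in both duplicate wells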;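 note: counter screen of KCNQ2 potentiator hits so any rise reflects channel-independent effects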
KCNQ1 sel pot: tests whether KCNQ2 potentiators also act on human KCNQ1. shares compounds with KCNQ2 enhance. CHO KCNQ1 stable, FluxOR thallium flux fluorescence; beyond 3SD, as % of vehicle-control signal. activation over 3SD threshold, % at 10 µM. 28% of 1,200 active. AID 2283;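 active = fluorescence ratio rise of at least 3 SD of vehicle wells above their mean, in both replicate wells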;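 note: 0% = vehicle mean plus 3 SD and 100% = vehicle minus unstimulated blank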
KCNQ2 pot confirm: rat KCNQ2 channel potentiator confirmation; potentiation, less the hit threshold, % at 10 µM; CHO-KCNQ2 cells, FluxOR thallium flux fluorescence; shares compounds with KCNQ2 enhance; AID 2287; 68% of 1,200 active;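 active = fluorescence ratio rising 3 SD or more over the vehicle control mean in both replicates, plus primary screen hit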;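 note: peak minus minimum thallium fluorescence divided by baseline after K/Tl stimulus; 0% = vehicle mean plus 3 SD and 100% = vehicle minus unstimulated blank difference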
Kir2-1 sel: tests whether KCNQ2 potentiators also affect mouse Kir2.1; HEK293 Kir2.1, FluxOR thallium flux fluorescence; shares compounds with KCNQ2 enhance; activity over 3SD threshold, % at 10 µM; 2% of 1,200 active;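 active = fluorescence ratio rise of at least 3 SD above the vehicle-control mean, seen in both replicates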;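 note: 0% = vehicle mean plus 3 SD and 100% = vehicle minus no-stimulus blank window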
KCNQ2 W236L MoA: rat KCNQ2 W236L mutant potentiation by KCNQ2 potentiators; shares compounds with KCNQ2 enhance; CHO KCNQ2-W236L, automated patch clamp current; current increase over 3SD of negative controls (%), hits give high values, % at 25 µM; 10% of 940 active; AID 2558;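 active = current increase at least 3 SD of the untreated controls above them in both duplicate recordings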
Active calls of the source: *; i = inactive; / = no result given.

SMILES	KCNQ2 enhance	KCNQ2 inh	Kir21 conf inh	HEK293 Tl flux	others
CCOC(=O)CNC(=O)C1CCN(S(=O)(=O)c2ccc(-c3nn[nH]n3)cc2)CC1	0.32	i	/	/
COc1cc(/C=C2/C(=O)NN(c3ccc(C)c(Cl)c3)C2=O)cc([N+](=O)[O-])c1O	/	i	/	/
C=CCn1c(SCC(=O)NCCOC)nc2scc(-c3ccco3)c2c1=O	/	i	/	/
COc1ccc2c(c1)C(=NNc1ccc(C(=O)O)cc1)c1cc(OC)ccc1-2	7.55*	i	i	i	CHO-K1 ctr=-15.1;KCNQ1 sel pot=-17.0;KCNQ2 pot confirm=-17.6;Kir2-1 sel=-30.7
O=C1c2ccccc2CN1Cc1ccccc1	/	i	/	/
CC(=O)N/C(=N/c1nc(C)cc(C)n1)Nc1ccc(C)cc1C	0.03	i	/	/
CCCn1c(=S)[nH]c2sc3c(c2c1=O)CCCC3	10.1*	i	i	342.0%*	CHO-K1 ctr=-5.3;KCNQ1 sel pot=40.5*;KCNQ2 pot confirm=26.6*;Kir2-1 sel=-6.5;KCNQ2 W236L MoA=i
NC(=O)NC(Cc1ccccc1)C(=O)NCCCSc1ccccc1 (stereo not drawn)	/	i	/	/
CCn1c2c(c(=N)c3c1CCC3)CCC2	/	i	/	/
Oc1ccc(Br)cc1/C=N/n1c(C2CCCCC2)n[nH]c1=S	7.39*	i	i	i	CHO-K1 ctr=69.7*;KCNQ1 sel pot=-11.7;KCNQ2 pot confirm=-15.9;Kir2-1 sel=-19.1
CC(NS(=O)(=O)c1ccc2c(c1)OCCO2)c1ccccc1 (stereo not drawn)	0.93	i	/	/
COc1ccc(CNC(=O)CCCNC(=O)c2ccc(Cl)cc2)cc1OC	1.43	i	/	/
CCCCCCCn1c2c(c(=N)c3c1CCC3)CCCC2	1.88	i	27.5%*	i
O=C(Nc1ccc2c(c1)CCCN2C(=O)c1ccccc1)c1ccccc1	/	i	/	/
COC(=O)c1cc([N+](=O)[O-])c(-n2cncn2)c([N+](=O)[O-])c1	/	i	73.0%*	i
CCc1ccc(CNC(=O)c2ccc3nc(C4CCCCC4)oc3c2)nc1	16.7*	i	/	/	CHO-K1 ctr=-10.9;KCNQ1 sel pot=17.1*;KCNQ2 pot confirm=9.2*;Kir2-1 sel=-45.1;KCNQ2 W236L MoA=i
C/C(N)=C(/C#N)C(=O)CSc1nc2ccccc2c(=O)n1Cc1ccc(F)cc1	5.49*	i	i	167.0%*	CHO-K1 ctr=-8.5;KCNQ1 sel pot=16.2*;KCNQ2 pot confirm=3.4*;Kir2-1 sel=-37.3;KCNQ2 W236L MoA=i
O=C(NC(=S)Nc1ccccc1Cl)c1csnn1	14.7*	i	i	408.0%*	CHO-K1 ctr=78.9*;KCNQ1 sel pot=-18.9;KCNQ2 pot confirm=71.8*;Kir2-1 sel=-18.3;KCNQ2 W236L MoA=i
Cc1ccc(N2C(=O)c3ccccc3C2Nc2ccccc2)nc1 (stereo not drawn)	/	i	/	/
O=C(c1ccc(F)cc1)N(NC(=O)C(O)(c1ccccc1)c1ccccc1)c1ccccc1	/	i	/	/
Cc1cc(C)c(OCC(=O)OCC(=O)N2c3ccccc3CC2C)c(C)c1 (stereo not drawn)	0.22	i	/	/
CC(=O)Nc1sc2c(c1C(c1ccccn1)N1CCCC1)CCCC2 (stereo not drawn)	1	i	/	/
CCc1noc(C)c1C(=O)Nc1cc(S(=O)(=O)N2CCOCC2)ccc1OC(C)C	/	i	/	/
CCOc1ccc(CN2CCC(Cc3ccccc3)CC2)cc1	0.4	i	41.0%*	i
Cc1ccc(C(=O)CC(=O)c2ccccc2)cc1	1.34	i	/	/
SMILES	KCNQ2 enhance	KCNQ2 inh	Kir21 conf inh	HEK293 Tl flux	others
N#CC1(NC(=O)CSc2nnc(-c3ccccc3F)o2)CCCCC1	/	i	/	/
CNc1ccccc1C(=O)OC(C)C(=O)Nc1ccc(Cl)cn1 (stereo not drawn)	0.65	i	/	/
CCOc1cc(C)c(Cl)cc1S(=O)(=O)NCc1ccco1	/	i	55.5%*	i
CCc1nc(SCC(=O)c2ccccc2)c2c(=O)n(C)c(=O)n(C)c2n1	5.4*	i	i	i	CHO-K1 ctr=-24.8;KCNQ1 sel pot=-18.9;KCNQ2 pot confirm=5.8*;Kir2-1 sel=-23.1;KCNQ2 W236L MoA=i
O=C(Nc1ncc(Br)s1)C(Cc1ccccc1)n1cccc1 (stereo not drawn)	7.31*	i	i	188.0%*	CHO-K1 ctr=-4.4;KCNQ1 sel pot=-5.1;KCNQ2 pot confirm=8.5*;Kir2-1 sel=-28.8;KCNQ2 W236L MoA=i
CCOC(=O)c1c(-c2ccccc2)oc2ccc(O)c(CN3CCCC3)c12	/	i	26.0%*	i
Fc1ccccc1N1CCN(Cc2cc(-c3ccccc3)on2)CC1	/	i	/	/
CC(C)CCN(Cc1ccco1)S(=O)(=O)c1csc(C(N)=O)c1	/	i	58.5%*	i
CC(C)(C)C(=O)/C=C/c1ccc(Oc2ccccc2)cc1	/	i	/	/
Cn1c(Cc2cccs2)nnc1SCC(=O)Nc1ccccc1F	/	i	/	/
COc1ccc(C(C)=O)cc1CSc1nnnn1-c1ccc(O)cc1	/	i	/	/
CCn1c(SCC(=O)NC(C)c2ccccc2)nc2ccccc21 (stereo not drawn)	/	i	/	/
O=C(Nc1cc(Cl)ccc1N1CCOCC1)c1cc2ccccc2o1	/	i	/	/
Cn1c(CNC(=O)CNC(=O)Cc2ccc(F)cc2)cc(=O)n(C)c1=O	1	i	/	/
CC1CCN(c2ccccc2NC(=S)NC(=O)c2cccs2)CC1	/	i	/	/
CCOC(=O)c1c(-c2ccccc2)oc2ccc(O)c(CN(C)C)c12	1.41	i	i	i
Cc1ccc(C)c(CN2CCCN(Cc3cc(C)ccc3C)S2(=O)=O)c1	/	i	/	/
O=C(CCc1ccccc1)Nc1cc2c3c(c1)CC(=O)N3CCC2	0.57	i	/	/
CCOc1ccc(S(=O)(=O)NCCC(=O)NCC(c2cccs2)N2CCOCC2)cc1 (stereo not drawn)	1.56	i	/	/
COc1ccc(C(=O)NC(=S)Nc2ccc(CN3CCOCC3)cc2)cc1OC	/	i	/	/
COCCCNC(=O)c1ccc2c(c1)OCO2	/	i	/	/
CC1CN(c2ccc([N+](=O)[O-])c(NCCOc3ccc(Cl)cc3)c2)CC(C)N1 (stereo not drawn)	-7.01	-7.01*	67.0%*	i
COc1ccc(NCc2nnc(SCC(=O)c3ccc(OC)cc3)o2)cc1	0.8	i	/	/
